# Article PMC5540273 (PLoS ONE, 2017)
# Read-outs that look alike come from different tables or passages of the source.
# Assays:
# [1] = system: GRK1; details: concentration: 1 μM, replicates: in singlicate; n = 1
# [2] = system: T1, GRK2; details: concentration: 1 μM, replicates: in singlicate; n = 1
# T1 construct: gene ADRBK1
# [3] = system: T2, GRK3; details: concentration: 1 μM, replicates: in singlicate; n = 1
# T2 construct: gene ADRBK2
# [4] = system: GRK4; details: concentration: 1 μM, replicates: in singlicate; n = 1
# [5] = system: GRK7; details: concentration: 1 μM, replicates: in singlicate; n = 1
# [6] = system: GSK3A; details: concentration: 1 μM, replicates: in singlicate; n = 1
# [7] = system: GSK3B; details: n = 1
# [8] = system: T3, HASPIN; details: concentration: 1 μM, replicates: in singlicate; n = 1
# T3 construct: gene GSG2
# [9] = system: HCK; details: concentration: 1 μM, replicates: in singlicate; n = 1
# [10] = system: HIPK1; details: concentration: 1 μM, replicates: in singlicate; n = 1
# [11] = system: HIPK2; details: concentration: 1 μM, replicates: in singlicate; n = 1
# [12] = system: HIPK3; details: concentration: 1 μM, replicates: in singlicate; n = 1
# [13] = system: HIPK4; details: concentration: 1 μM, replicates: in singlicate; n = 1
# [14] = system: HPK1; details: concentration: 1 μM, replicates: in singlicate; n = 1
# [15] = system: HUNK; details: concentration: 1 μM, replicates: in singlicate; n = 1
# [16] = system: ICK; details: concentration: 1 μM, replicates: in singlicate; n = 1
# [17] = system: IGF1R; details: concentration: 1 μM, replicates: in singlicate; n = 1
# [18] = system: T4, IKK-alpha; details: concentration: 1 μM, replicates: in singlicate; n = 1
# T4 construct: gene CHUK
# [19] = system: T5, IKK-beta; details: concentration: 1 μM, replicates: in singlicate; n = 1
# T5 construct: gene IKBKB
# [20] = system: T6, IKK-epsilon; details: concentration: 1 μM, replicates: in singlicate; n = 1
# T6 construct: gene IKBKE
# [21] = concentration: 1 μM, replicates: in singlicate
# 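Note: KINOMEscan kinase panel screen.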
smiles,measurement,setting,value
O=C(Nc1ccccc1F)NC1CCN(c2ccnc(Nc3ccc(F)cc3)n2)C1 (stereo not shown) [GSK1379722],%Inh,[1],0%
same,%Inh,[2],0%
same,%Inh,[3],57%
same,%Inh,[4],0%
same,%Inh,[5],0%
same,%Inh,[6],0%
same,%Inh,[7]; [21],8%
same,%Inh,[8],0%
same,%Inh,[9],0%
same,%Inh,[10],0%
same,%Inh,[11],0%
same,%Inh,[12],10%
same,%Inh,[13],0%
same,%Inh,[14],42%
same,%Inh,[15],24%
same,%Inh,[16],100%
same,%Inh,[17],100%
same,%Inh,[18],24%
same,%Inh,[19],23%
same,%Inh,[20],0%
CNc1nccc(-c2c(-c3ccc(F)cc3)ncn2C2CCN(C)CC2)n1 [SB-222903],%Inh,[1],0%
same,%Inh,[2],90%
same,%Inh,[3],0%
same,%Inh,[4],0%
same,%Inh,[5],0%
same,%Inh,[6],3%
same,%Inh,[7]; [21],0%
same,%Inh,[8],6%
same,%Inh,[9],26%
same,%Inh,[10],10%
same,%Inh,[11],5%
same,%Inh,[12],0%
same,%Inh,[13],0%
same,%Inh,[14],0%
same,%Inh,[15],39%
same,%Inh,[16],0%
same,%Inh,[17],0%
same,%Inh,[18],0%
same,%Inh,[19],0%
same,%Inh,[20],0%
Nc1nc(-c2cccnc2)c(-c2ccnc3ccccc23)s1 [GW684083],%Inh,[1],0%
same,%Inh,[2],1%
same,%Inh,[3],39%
same,%Inh,[4],8%
same,%Inh,[5],0%
same,%Inh,[6],11%
same,%Inh,[7]; [21],7%
same,%Inh,[8],83%
same,%Inh,[9],0%
same,%Inh,[10],11%
same,%Inh,[11],0%
same,%Inh,[12],0%
same,%Inh,[13],0%
same,%Inh,[14],28%
same,%Inh,[15],0%
same,%Inh,[16],0%
same,%Inh,[17],13%
same,%Inh,[18],20%
same,%Inh,[19],0%
same,%Inh,[20],21%
CS(=O)(=O)CCNCc1nc(-c2ccc3ncnc(Nc4ccc(OCc5cccc(F)c5)c(Cl)c4)c3c2)cs1.Cl [GW583340],%Inh,[1],0%
same,%Inh,[2],0%
same,%Inh,[3],28%
same,%Inh,[4],0%
same,%Inh,[5],0%
same,%Inh,[6],0%
same,%Inh,[7]; [21],1%
same,%Inh,[8],0%
same,%Inh,[9],0%
same,%Inh,[10],0%
same,%Inh,[11],0%
same,%Inh,[12],0%
same,%Inh,[13],0%
same,%Inh,[14],33%
same,%Inh,[15],0%
same,%Inh,[16],0%
same,%Inh,[17],0%
same,%Inh,[18],3%
same,%Inh,[19],6%
same,%Inh,[20],7%
O=C(Nc1n[nH]c2nc(-c3ccco3)c(Br)cc12)c1ccc(CN2CCCC2)cc1.O=C(O)[C@H](O)[C@@H](O)C(=O)O [SB-742352],%Inh,[1],6%
same,%Inh,[2],0%
same,%Inh,[3],0%
same,%Inh,[4],20%
same,%Inh,[5],0%
same,%Inh,[6],76%
same,%Inh,[7]; [21],15%
same,%Inh,[8],15%
same,%Inh,[9],26%
same,%Inh,[10],0%
same,%Inh,[11],0%
same,%Inh,[12],0%
same,%Inh,[13],0%
same,%Inh,[14],17%
same,%Inh,[15],0%
same,%Inh,[16],37%
same,%Inh,[17],0%
same,%Inh,[18],0%
same,%Inh,[19],0%
same,%Inh,[20],0%
C[C@H]1CC[C@@H](C(=O)Nc2ccccc2)CN1c1cc(-c2ccc3c(N)n[nH]c3c2)nc(N)n1 [GSK2283293],%Inh,[1],0%
same,%Inh,[2],0%
same,%Inh,[3],31%
same,%Inh,[4],25%
same,%Inh,[5],0%
same,%Inh,[6],0%
same,%Inh,[7]; [21],0%
same,%Inh,[8],0%
same,%Inh,[9],3%
same,%Inh,[10],22%
same,%Inh,[11],0%
same,%Inh,[12],0%
same,%Inh,[13],0%
same,%Inh,[14],37%
same,%Inh,[15],0%
same,%Inh,[16],0%
same,%Inh,[17],15%
same,%Inh,[18],7%
same,%Inh,[19],0%
same,%Inh,[20],8%
O=C(c1ccc(-c2cc(-c3c[nH]nc3-c3ccccn3)ccn2)cc1)N1CCCC1 [GW792479],%Inh,[1],21%
same,%Inh,[2],0%
same,%Inh,[3],0%
same,%Inh,[4],0%
same,%Inh,[5],0%
same,%Inh,[6],14%
same,%Inh,[7]; [21],0%
same,%Inh,[8],2%
same,%Inh,[9],12%
same,%Inh,[10],42%
same,%Inh,[11],0%
same,%Inh,[12],0%
same,%Inh,[13],24%
same,%Inh,[14],20%
same,%Inh,[15],9%
same,%Inh,[16],0%
same,%Inh,[17],0%
same,%Inh,[18],0%
same,%Inh,[19],0%
same,%Inh,[20],0%
Nc1n[nH]c2nnc(-c3ccccc3)cc12 [SB-517389],%Inh,[1],0%
same,%Inh,[2],0%
same,%Inh,[3],0%
same,%Inh,[4],0%
same,%Inh,[5],0%
same,%Inh,[6],71%
same,%Inh,[7]; 1 µM,19%
same,%Inh,[8],0%
same,%Inh,[9],0%
same,%Inh,[10],56%
same,%Inh,[11],55%
same,%Inh,[12],83%
same,%Inh,[13],0%
same,%Inh,[14],35%
same,%Inh,[15],32%
same,%Inh,[16],6%
same,%Inh,[17],0%
same,%Inh,[18],6%
same,%Inh,[19],23%
same,%Inh,[20],22%
